Source: ChEMBL document CHEMBL4513216, “Probing the Open Global Health Chemical Diversity Library for Multistage-Active Starting Points for Next-Generation Antimalarials” (ACS Infect Dis, 2020)
In all, about 69,000 compounds went through this assay and about 8,600 (12%) showed an effect of 50% or more. This excerpt belongs to a sample that is enriched for strong results.

System: Plasmodium berghei
Test: Screen against P. berghei liver stage (PbLuc), transformed with Luciferase, at 10uM
Type: functional, HepG2
Details: tested at 10 uM

Row | SMILES | INHIBITION
1 | O=C(C1CCC1)N1C[C@@H](c2ccsc2)[C@@H]2CN(C3CCCCC3)CC[C@@H]21 | 32.3%
2 | CCc1nnc2n1CCN(CC(=O)N1CCc3ccccc3C1)C2 | 59.7%
3 | Cc1noc(-c2ccc(N(C)Cc3nccs3)nc2)n1 | 1.79%
4 | CCCc1noc(C2CCN(S(=O)(=O)c3cccs3)CC2)n1 | 4.97%
5 | CN1CCN(Cc2cn3c(n2)CN(C(=O)c2ccco2)CC3)CC1 | 17.4%
6 | CC(O)(CNC(=O)NCCc1ccc2c(c1)CCO2)c1ccccc1 (stereo not given) | -5.57%
7 | CNC(=O)COc1ccc(CNc2cncc(-n3cccn3)n2)cc1 | 23.4%
8 | CN(C)c1cc(C(=O)N2CCCCC2)ccn1 | 2.7%
9 | O=S(=O)(c1ccc(F)c(F)c1)n1cc(Cl)cn1 | 42.1%
10 | CCNc1nc(C)c(C(=O)N2CCN(c3ncccc3C)CC2)s1 | -11.2%
11 | Cc1nc(C)n(CCCNc2ncnc3onc(C)c23)n1 | 19.2%
12 | CCc1noc(C(C)N2CCN(C(=O)CN3CCOCC3)CC2)n1 (stereo not given) | -25.8%
13 | CC(C(=O)N1CCCCCC1)N1CCN(c2nccs2)CC1 (stereo not given) | 31.1%
14 | O=c1[nH]c2nc(N3CCCC3)ncc2c(=O)n1-c1cccc(F)c1 | 2.69%
15 | Cc1ccc(N2CCCN(C(=O)CCc3nccs3)CC2)nn1 | 3.73%
16 | COCCN1CCO[C@@H]2CN(Cc3ccc(C)o3)C[C@@H]2C1 | -0.554%
17 | CCc1nnc2n1CCN(C(=O)c1ccc(-c3ccco3)[nH]c1=O)C2 | -19.6%
18 | C=C(C)COc1cccc(CNC(CC)c2ccnn2C)c1 (stereo not given) | 66.6%
19 | Clc1cccc(C(NCc2ncc[nH]2)c2ccccn2)c1 (stereo not given) | 83.2%
20 | CCOCCOC(C)C(=O)NCc1cn2cc(Br)ccc2n1 (stereo not given) | -27.6%
21 | O=C(NCc1cccnc1N1CCc2ccccc2C1)c1cnc[nH]1 | -11.6%
22 | Cc1cccc(CN2CCC(N(C)Cc3nnc(C4CC4)n3C)C2)c1 (stereo not given) | 38.5%
23 | CN(C)Cc1cccc(-c2cccnc2C(=O)NCc2ccco2)c1 | 2.7%
24 | COc1c(CNCc2ccc(OCC(N)=O)cc2)c(C)nn1C | 35.9%
25 | O=C(N1CCCO1)[C@@]12CCO[C@@H]1CCN(Cc1cccs1)C2 | 40.1%
26 | Nc1nc2c(c(N3CCCC(OCc4ccccn4)C3)n1)CCNCC2 (stereo not given) | 59.4%
27 | CCc1ccc(C2CCCN2C(=O)Cc2ccc(NC(C)=O)cc2)o1 (stereo not given) | 65.8%
28 | CC(C)c1noc(CNC2CCCN(Cc3noc(C4CC4)n3)C2)n1 (stereo not given) | -42.1%
29 | Cc1cc(C)c2c(N3CCN(CCN4CCOCC4)CC3)ncnc2n1 | 40.3%
30 | COCC1c2nnn(C)c2CCN1C(=O)c1ccc(OC)c(F)c1 (stereo not given) | 44.8%
